An excerpt weighted towards active compounds, which were near 4.6% of everything screened.
D1 ag: Allosteric Agonists of the Human D1 Dopamine Receptor: qHTS; HEK293 T-REx D1 cells, calcium flux, agonist mode; activation, % at 2 µM; D(1A) dopamine receptor (Homo sapiens), P21728; AID 504660, 2011; 360,000 compounds, 1% hits; further: 0% is about no effect
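Tetracycline-induced HEK293 TREx D1 cells, force-coupled to calcium signalling, were dye-loaded with a no-wash calcium kit. Compound was pin-added after a 10 s baseline. Fluorescence was read kinetically at 1 cycle/s for 180 s, with calcium rises flagged as agonism.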
TRHR ag: qHTS for Small Molecule Agonists and Allosteric Enhancers of Human TRH Receptor: Primary Screen for Agonists; TRHR cells, calcium flux fluo-8, FDSS agonist mode; activation, % at 2 µM; Thyrotropin-releasing hormone receptor (Homo sapiens), P34981; AID 493084, 2011; 360,000 compounds, 0.18% hits; further: 0% is about no effect
Target sequence (P34981 whole entry, looked up): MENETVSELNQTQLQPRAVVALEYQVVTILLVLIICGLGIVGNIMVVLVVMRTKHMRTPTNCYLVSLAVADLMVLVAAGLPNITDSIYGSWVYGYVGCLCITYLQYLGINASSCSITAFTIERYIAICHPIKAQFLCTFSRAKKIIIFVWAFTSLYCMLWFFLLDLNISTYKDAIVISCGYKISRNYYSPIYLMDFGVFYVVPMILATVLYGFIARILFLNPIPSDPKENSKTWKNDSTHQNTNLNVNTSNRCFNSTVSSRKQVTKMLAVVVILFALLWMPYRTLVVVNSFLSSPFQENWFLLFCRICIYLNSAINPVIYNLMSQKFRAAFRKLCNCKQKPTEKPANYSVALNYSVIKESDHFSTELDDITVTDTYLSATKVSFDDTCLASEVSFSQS
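Steps: seed TRHR cells overnight; add fluo-8 no-wash Ca dye, RT 30 min–1.5 h; record 10 s baseline; pin-transfer compounds; monitor fluorescence 1 cycle/s for the agonist window. Calcium increases flag candidate agonists.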
D1 PAM: Potentiators of Human D1 Dopamine Receptor: qHTS. HEK293 TREx D1 cells, calcium flux, dopamine EC20 potentiation. potentiation, % at 10 µM. 360,000 compounds, 0.036% hits. AID 504651, 2011; in the data active means potentiation above about 30%; further: 0% is about no effect
TRHR PAM: qHTS for Small Molecule Agonists and Allosteric Enhancers of Human TRH Receptor: Primary Screen for Enhancers. enhancement, % at 2 µM. TRHR cells, fluo-8 calcium fluorescence, EC20 TRH enhancement. Thyrotropin-releasing hormone receptor (Homo sapiens), P34981. AID 493056, 2011. 360,000 compounds, 0.66% hits; in the data active means enhancement above about 30%; further: 0% is about no effect
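TRHR-expressing cells loaded with fluo-8 calcium dye were read kinetically (ex 480/em 530) during compound addition, then stimulated with an EC20 of TRH (10 nM final). Enhancement of the Gq-mediated intracellular calcium response was scored.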
D1 antag: Antagonist of Human D 1 Dopamine Receptor: qHTS; activity change, negative = inhibition, % at 10 µM; HEK293 TREx D1 cells, calcium flux, dopamine EC80; hits give low values; 360,000 compounds, 3.2% hits; D(1A) dopamine receptor (Homo sapiens), P21728; in the data active means activity change below about -30%; further: on the % scale 0 is the no-effect control and ±100 the full control effect
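HEK293 T-REx cells expressing inducible, force-coupled D1 receptor; no-wash Ca dye, 30–90 min RT. Cmpd → 180 s read at 1 Hz → EC80 DA → 180 s read.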
The depositor's hits bear a star; x = no result shown. Unless noted, no stated cut-off is given here; in the data, active means activation above about 30%; inactive means the rest.

SMILES | D1 ag | TRHR ag | D1 PAM | TRHR PAM | D1 antag
COc1ccc(C(=O)N2CCN(C(=O)c3ccc(-c4ccccc4)cc3)CC2)cc1OC | 2.4 | -0.4 | -4.0 | 29.3 | -11.6
CSc1nc(C)c(Oc2ccccc2)c(=O)n1C | -4.3 | -0.8 | -12.1 | 0.2 | -70.5*
COc1ccc(-c2ccc3c(N)c(C(=O)c4ccc(OC)c(OC)c4)sc3n2)cc1 | 77.9* | 15.1 | -3.0 | 3.9 | -16.8
Cc1ccc(CNC(=S)Nc2ccc(C)c([N+](=O)[O-])c2)cc1 | 38.5* | 3.0 | -7.2 | -3.9 | -31.3*
CC(C)(O)C#Cc1ccc(CN2CCN(Cc3ccsc3)C(CCO)C2)s1 (stereo unspecified) | 1.0 | 1.5 | -1.4 | -4.6 | -5.4
COc1ccc(Cc2nnc(C(=O)NCCCN3CCN(c4ccccc4F)CC3)o2)cc1OC | 3.6 | 0.0 | -3.2 | 15.1 | -6.1
CN(C(=O)c1nn(C)c2c1COc1ccccc1-2)c1cccc(C(F)(F)F)c1 | -1.0 | -0.4 | 1.7 | -7.7 | -2.0
CSc1ccc(NC(=O)NCCCN2CCC(Cc3ccccc3)CC2)cc1 | 195.9* | -0.3 | 6.7 | 15.9 | -12.6
COc1ccc(-c2nc3ccccc3n2Cc2ccc(Cl)cc2)cc1 | 24.9 | -0.8 | -2.7 | 1.4 | -32.5*
C=CCC1NS(=O)(=O)OC(CCCC)C1O (stereo unspecified) | 2.5 | -0.5 | 4.5 | 33.6* | 12.4
CCOc1ccc(N(C)S(=O)(=O)c2ccc3[nH]cc(C(=O)NCc4ccccc4)c(=O)c3c2)cc1 | 0.8 | 0.4 | -1.5 | 37.4* | -10.7
Cc1ccc2c(c1)-c1onc(C(=O)N3CCN(c4ccc(Cl)cc4)CC3)c1CO2 | -0.9 | -0.1 | 1.4 | 0.8 | 4.7
CC(=O)Nc1ccc2nc(CN3CCN(Cc4ccc(F)cc4)C(CCO)C3)ccc2c1 (stereo unspecified) | 2.6 | 0.1 | 3.0 | 35.6* | -4.3
Cn1nnnc1Sc1ncnc2scc(-c3cccc(N)c3)c12 | 4.7 | -0.7 | -5.0 | 7.6 | -0.1
CC(C)N1CCc2c(sc(NC(=O)c3cc4cc([N+](=O)[O-])ccc4s3)c2C(N)=O)C1 | 34.8* | 16.5 | -1.1 | 1.8 | -13.9
CN(C)CCN(C(=O)c1ccc2c(c1)OCCO2)c1nc2ccc(Cl)cc2s1 | 5.9 | 0.3 | -3.9 | -1.5 | -4.3
CC1CCC2C(=O)N(c3ccc(Cc4ccncc4)cc3)C(=O)C2C1 (stereo unspecified) | 10.6 | 1.0 | -8.0 | 1.3 | -30.3*
O=C(Cn1c2c(c(-c3ccccc3Cl)cc1=O)CCC2)NCCCN1CCOCC1 | 0.3 | 0.1 | -7.6 | -4.6 | -23.1
Cc1ccc(S(=O)(=O)N2CCN(C(=O)CSc3nnc(-c4ccco4)o3)CC2)cc1 | 0.2 | -0.7 | -7.8 | 5.7 | -40.4*
COc1cc(C(=O)Nc2ccccc2N2CCN(S(C)(=O)=O)CC2)cc(OC)c1OC | 2.3 | 0.1 | 2.1 | -1.6 | 9.7
Cc1cc2nc(-c3ccc(OCc4ccccc4F)cc3)cc(C(F)(F)F)n2n1 | -0.9 | 1.3 | -2.4 | -4.5 | 4.5
O=C(Nc1ccc(Nc2ccccc2)cc1)c1c(F)c(F)c(F)c(F)c1F | 8.5 | 1.6 | -12.0 | -17.7 | -30.6*
Cc1noc(C)c1S(=O)(=O)N(CC(=O)NCc1ccccc1)c1ccc(C(C)C)cc1 | 5.3 | 0.8 | -1.4 | -16.0 | 10.2
CCCOC(=O)c1c(-c2ccccc2)nc(CC)c(C(=O)SCC)c1CCC | -1.5 | 0.0 | -1.4 | 5.4 | -48.0*
Cc1cc(C)c(S(=O)(=O)NCC(c2cccs2)S(=O)(=O)c2ccccc2)c(C)c1 (stereo unspecified) | 21.7 | -0.4 | -3.5 | 2.3 | x
SMILES | D1 ag | TRHR ag | D1 PAM | TRHR PAM | D1 antag
COC(=O)c1ccc(NC(=O)CSCc2ccccc2C)cc1 | 2.2 | 0.0 | -6.0 | 39.5* | -13.0
COc1ccc(NC(=O)c2ccc(-c3ccccc3)cc2)cc1S(=O)(=O)N1CCOCC1 | 6.2 | 0.5 | -5.1 | -4.1 | -30.2*
CCCCn1c(N)c(N(CC)C(=O)c2cccc(OC)c2)c(=O)[nH]c1=O | 1.4 | 0.7 | -4.5 | -2.4 | -31.5*
C=CCOC(=O)C1=C(C)NC(=O)NC1c1cc2c(cc1Br)OCO2 (stereo unspecified) | 3.8 | -0.7 | 2.5 | 6.7 | -4.7
O=C(Nc1cccc(Cl)c1)c1cc(N=Nc2ccc([N+](=O)[O-])cc2Cl)ccc1O | 20.8 | 1.2 | -9.1 | -3.0 | -53.7*
O=C(NCc1ccncc1)Nc1cccc([N+](=O)[O-])c1 | 7.7 | 0.5 | -3.5 | -3.2 | -7.3
Cc1ccc(C)c(N2CCN(c3nc4ccccc4c4nc(-c5cccnc5)nn34)CC2)c1 | 0.7 | 0.0 | -1.7 | 9.9 | 4.0
Cc1ccc(CN(C)C(=O)COC(=O)CSc2ccc([N+](=O)[O-])cc2)cc1 | 4.6 | -0.7 | -4.8 | -1.4 | -6.4
O=C(NCCCc1ccccc1)c1ccc(F)cc1 | 1.4 | -2.2 | 2.6 | -3.0 | -11.1
Cc1ccc(-c2noc(C3CCCN(C(=O)c4c(F)cccc4F)C3)n2)cc1 (stereo unspecified) | 3.1 | -1.2 | -3.2 | -4.8 | -10.5
COc1ccc(NS(=O)(=O)c2ccc(OC)c(NC(=O)CCC3CCCCC3)c2)cc1 | 4.9 | -0.1 | -3.7 | 13.5 | -35.5*
Cn1c(CC(=O)Nc2ccccc2)nnc1SCC(=O)NC1CCCC1 | 1.8 | -0.1 | -3.3 | 3.5 | -3.7
CCN(Cc1ccccc1)C(=O)C(C)OC(=O)c1cc(S(=O)(=O)Nc2c(C)n(C)n(-c3ccccc3)c2=O)ccc1C (stereo unspecified) | 1.2 | -0.6 | -0.9 | 6.8 | -68.7*
COc1cccc(-c2nc(NCc3ccccc3)c3ccccc3n2)c1O | 6.4 | -0.9 | -8.3 | 2.0 | 5.2
CCCCCCCN1CCN=C1N(C)C | -0.3 | 0.4 | -5.0 | -2.1 | -35.3*
Cc1csc(NC(=O)c2cc(-c3ccco3)nc3ccccc23)n1 | -0.6 | -1.7 | -6.4 | 5.6 | -31.0*
Cc1ccccc1OCC(O)Cn1c(=N)n(CCN2CCCCC2)c2ccccc21 (stereo unspecified) | 21.6 | 1.0 | -5.4 | 15.1 | 5.9
CCN1C(=O)/C(=C\N2CCCc3ccccc32)SC1=S | 2.2 | -0.5 | -6.8 | 1.8 | -16.7
O=CN1CCCN(Cc2nc(Cc3ccccc3F)no2)CC1 | 4.4 | 0.2 | -4.2 | -6.1 | 0.3
O=C(CCCc1c[nH]c2ccccc12)N[C@@H](Cc1c[nH]c2ccccc12)C(=O)O | 0.4 | 0.4 | 4.2 | -4.9 | -18.7
O=S(=O)(c1ccc(Cl)cc1)c1nc(-c2ccccc2F)oc1NCCCN1CCOCC1 | 3.6 | -0.1 | 11.2 | -1.7 | 10.7
